High-throughput results as filed in PubChem BioAssay.
Sampled rows, rich in hits. Any-hit rate of the full collection: about 9.3%.
ELG1 repair inh: inhibitors of ELG1-dependent DNA repair in HEK293T cells; HEK293T ELG1-luciferase reporter, luminescence, 16 h; DNA damage induced by 5-fluorouridine; Potency, µM (titrated, usually from 46.1 µM), for inactives: at the highest dose activity change, negative = inhibition, actives largely listed as inhibitors; hit rate 2.3% among 330,000; AID 504467; further: on the % scale 0 is the no-effect control and ±100 the full control effect; nearly all actives have a fitted effect of over 55% in size
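Overnight (16 hr) co-exposure of 2,000 cells/well to 5-fluorouridine and compound at 37 °C preceded detection. Luciferase was quantified via ONE-Glo luminescence; loss of signal denotes inhibition.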
ELG1 genotox: induces genotoxicity in HEK293T cells with luciferase-tagged ELG1; HEK293T ELG1-luciferase reporter, luminescence, 16 h; Potency, µM (doses to about 46 µM), inactives show top-dose activity change, positive = activation, usual class: activators; hit rate 1.3% among 330,000; AID 504466; further: % of control where 0% means no effect; nearly all actives have a fitted effect of over 60% in size
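Genotoxicity was scored as increased ELG1-luciferase reporter signal, measured by ONE-Glo luminescence (30 min, room temperature). Compound or vehicle exposure of the HEK293T reporter cells lasted 16 hr at 37°C.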
NPC1 prom act: NPC1 promoter activation. Huh7 NPC1 promoter luciferase reporter, 24 h. Potency, µM (highest dose often 9.22 µM), without a hit: top-dose activation, hits mostly activators. hit rate 2.4% among 320,000; further: % of control where 0% means no effect; nearly all actives have a fitted effect of over 60% in size
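Compounds in DMSO were transferred onto Huh7 NPC1-luciferase reporter cells pre-incubated 2 h; after 24 h at 37 °C, Amplite reagent was dispensed and luminescence recorded 10 min later.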
SMN2 splice enh: increases expression of the SMN2 splice variant | HEK293 SMN2-luciferase splicing reporter, luminescence, 30-36 h | Potency, µM (titrated, usually from 46.1 µM), for the others: at the top dose activity change, positive = activation, most hits filed as activators | hit rate 2.8% among 210,000; further: % of control where 0% means no effect; nearly all actives have a fitted effect of over 55% in size
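HEK293 cells carry an SMN2 minigene-luciferase reporter in which exon 7 inclusion puts luciferase in frame. Cells were seeded at 2000 cells/well, attached for 10-12 hours, then exposed to compounds for 30-36 hours at 37C before ONE-Glo luminescence.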
Rab9 prom act: activators of Rab9 promoter. Huh7 Rab9 promoter-luciferase reporter, luminescence, 24 h. Potency, µM (highest dose often 9.22 µM), for the others: at the highest dose activation, negative = inhibition, most hits filed as activators. hit rate 2.8% among 320,000; further: % of control where 0% means no effect; nearly all actives have a fitted effect of over 60% in size
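Cell-based reporter: Huh7 stable for Rab9 promoter-driven luciferase, plated in reduced-serum medium with 10% FBS at 1500 cells/well, compound-treated 24 h at 37 °C, luminescence read after 10 min reagent.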
FLuc modulator: inhibits or activates purified firefly luciferase, miR-21 counter-screen; P08659; purified FLuc, Km substrates, luminescence inhibition; Potency, µM (top dose mostly 57.5 µM), without a hit: at the top dose activity change, negative = inhibition, usual class: inhibitors; hit rate 6.9% among 360,000;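 further: plate controls were vehicle for no effect and reference inhibitor for full effect; nearly all actives have a fitted effect of over 55% in size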
Target sequence (P08659 whole entry, looked up): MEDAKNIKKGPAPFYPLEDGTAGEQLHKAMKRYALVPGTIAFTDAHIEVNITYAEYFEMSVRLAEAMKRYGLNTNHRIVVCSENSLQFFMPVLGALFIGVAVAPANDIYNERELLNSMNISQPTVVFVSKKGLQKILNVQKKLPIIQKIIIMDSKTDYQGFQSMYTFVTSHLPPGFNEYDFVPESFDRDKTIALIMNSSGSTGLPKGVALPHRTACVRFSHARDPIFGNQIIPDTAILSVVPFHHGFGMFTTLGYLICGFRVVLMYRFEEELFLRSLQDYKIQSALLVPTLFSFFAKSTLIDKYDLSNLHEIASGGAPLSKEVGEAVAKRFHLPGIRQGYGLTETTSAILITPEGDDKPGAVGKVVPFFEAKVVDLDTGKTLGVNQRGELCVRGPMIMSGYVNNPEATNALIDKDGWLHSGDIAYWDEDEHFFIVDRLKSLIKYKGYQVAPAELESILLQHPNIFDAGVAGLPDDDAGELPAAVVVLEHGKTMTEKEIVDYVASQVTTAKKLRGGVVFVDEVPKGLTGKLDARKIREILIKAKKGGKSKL
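Biochemical qHTS of compounds, final roughly 60 µM downward over six points, against 10 nM purified firefly luciferase using Km concentrations of substrates (10 uM D-luciferin, 10 uM ATP) in Tris acetate pH 7.5 buffer; luminescence output.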
* marks the source's active call; other numbers are inactive results; ? = inconclusive; / = not tested or not shown; [ ] = dose if it differs, or a comment. The call rests on the fitted dose curve; in most records, active means well fitted curve in the direction sought with a large enough effect; inconclusive means small, poorly fitted or top-dose-only effect, or another doubt; inactive means no such curve, though single readings can be large; an effect the other way counts as inactive or inconclusive. Potency means the concentration at half of the fitted maximal effect.

SMILES | ELG1 repair inh | ELG1 genotox | NPC1 prom act | SMN2 splice enh | Rab9 prom act | FLuc modulator
Cc1ccc(C(=O)Nc2ccc3c(c2)OCCO3)c(C)c1 | ? | ? | 0.0891µM* | / | 0.0891µM* | 0.301µM*
COc1ccc(OC)c(/C=C(\C#N)c2nc3ccccc3c(=O)[nH]2)c1 | / | / | / | -10.6% | / | -10.7%
O=C(CSc1nnc(-c2ccccn2)o1)Nc1cccc(Cl)c1 | ? | 6.4% | ? | / | 2.24µM* | /
COC(=O)c1cc(NC(=O)CN(c2ccccc2OC)S(=O)(=O)c2ccccc2)ccc1Cl | 23.1µM* | -7.4% | -0.7% | / | -8.5% | 2.1%
COC(=O)C1=C(C)N(C)C(=O)NC1c1ccccc1 (stereo unspecified) | -6.9% | 1.5% | -3.1% | 19.9% | 2.7% | 4.9%
COc1ccc(/C=C2\Oc3cc(OCC(=O)N4CCC[C@H]4C(=O)O)ccc3C2=O)c(OC)c1OC | 12.5% | 6.6% | -5.1% | / | 0.6% | ?
O=C(NCc1ccco1)c1cc(-c2ccccc2)nc2ccccc12 | -15.9% | -5.3% | -2.0% | ? | -1.9% | ?
C#CCNc1nc(C)nc2c1nnn2Cc1ccccc1F | -5.4% | 1.2% | 2.0% | -14.9% | 1.8% | 2.1%
CCOC(=O)c1ccc(NC(=O)c2c(C)[nH]c(C(=O)OCC)c2C)cc1 | -19.2% | -6.0% | 1.3% | 16.5% | -0.8% | 0.5%
Cc1ccccc1CN1CCN(CC2CC2)CC1CCO (stereo unspecified) | -3.6% | 1.7% | 1.8% | / | 1.2% | -1.9%
CN(CC(=O)N1CCN(c2ccccn2)CC1)S(=O)(=O)c1ccc(Br)cc1 | -12.6% | 0.6% | -4.4% | -20.8% | 1.2% | 0.9%
Fc1cccc(Nc2ncnc3sccc23)c1 | -20.2% | 0.0% | 0.2% | / | ? | -17.7%
O=c1c(/C=N/OCc2ccc(Cl)cc2Cl)c[nH]n1-c1cccc(Cl)n1 | ? | -4.7% | 2.4% | -14.7% | 7.0% | 10.7µM*
C=CCN1C(=O)C(CC(=O)NCC)SC1=Nc1ccc(S(N)(=O)=O)cc1 (stereo unspecified) | 5.3% | -1.0% | -3.5% | 4.1% | -2.9% | 4.8%
CC(=O)c1cccc2c(O)c(C3=Nc4ccccc4C3=O)[nH]c12 | ? | ? | 2.82µM* | 0.562µM* | 0.631µM* | 3.38µM*
Cc1cc(C(=O)COc2ncnc3sccc23)c(C)n1C | ? | 18.4µM* | ? | 11.2µM* | ? | 16.9µM*
C[C@@H]1CC[C@@]2(O[C@H](CCO)C[C@@H](O)[C@@H]2O)O1 | 14.7% | -1.7% | -1.6% | -2.8% | -0.5% | 3.5%
CCSc1nnc(NC(=O)c2cc(C)oc2C)s1 | ? | 7.31µM* | ? | 11.2µM* | ? | 16.9µM*
Cc1no[n+]([O-])c1COc1ccc(/C=C2\NC(=S)NC2=O)cc1 | ? | 15.6% | 0.3% | -10.9% | -4.0% | -8.3%
Cc1ccc(S(=O)(=O)Nc2cccc(-c3ccc(N4CCC(C)CC4)nn3)c2)s1 | / | / | / | / | / | 0.757µM*
C/C(Cc1ccccc1)=N\NC(=O)c1ccc(F)cc1 | 20.8% | 3.6% | 4.1% | -36.3%[1.84 µM] | 0.3% | -9.4%
CCOc1ccccc1/C=N/NC(=O)c1c(C)nc2ccc(Br)cn12 | -11.2% | -4.8% | 2.5% | / | 6.3% | -0.2%
COc1ccc([C@H]2[C@H](C(=O)OC(C)(C)C)N3N=Cc4ccccc4C3C23C(=O)c2ccccc2C3=O)cc1OC (stereo partly specified) | -1.9% | -2.1% | -0.1% | 10.0% | -1.5% | 15.1µM*
O=C(CSc1cc([N+](=O)[O-])cc(S(=O)(=O)Cc2ccccc2)c1)NC1CC1 | 2.8% | -0.5% | -0.1% | 2.0% | 0.1% | -11.7%
COc1c(OC(C)=O)ccc(/C=C/c2ccc3cccc(OC)c3n2)c1[N+](=O)[O-] | ? | 6.1% | 21.8% | 22.9% | 21.5% | 12µM*
SMILES | ELG1 repair inh | ELG1 genotox | NPC1 prom act | SMN2 splice enh | Rab9 prom act | FLuc modulator
Cc1ccc(OCC(=O)N/N=C2/SCC(=O)N2Cc2ccco2)cc1 | -3.5% | 0.2% | -2.8% | -7.6% | 10.2% | -9.1%
O=C(O)c1ccc(/C=C/c2nc3ccccc3c(=O)[nH]2)cc1 | 7.6% | -2.7% | 12.4% | / | -5.3% | 15.1µM*
O=C(O)CSc1nnc(-c2cccnc2)n1Cc1ccccc1 | -0.4% | 0.9% | -4.0% | -9.9% | -3.4% | 1.7%
O=[N+]([O-])c1ccc(/C=N/Nc2nc(N3CCCCC3)nc(N3CCCCC3)n2)o1 | 23.1µM* | -9.8% | -1.6% | ? | -2.1% | 0.3%
CCc1nn(CC(=O)NCCCOC)c(=O)c2cc3ccccc3n12 | / | / | / | -1.6% | / | 3.9%
Oc1csc(Cc2nc(-c3ccc(-c4ccccc4)cc3)cs2)n1 | ? | 11.2% | ? | 3.8% | ? | ?
CCn1c(CNC(=O)COc2ccc(C(C)C)cc2)nnc1SCC(=O)NC1CCCCC1C (stereo unspecified) | 16.4µM* | -5.2% | -4.3% | -39.1% | -5.0% | -21.0%
O=C(c1ccco1)N1CCN(Cc2c(Cl)cccc2Cl)CC1 | ? | ? | ? | / | 3.16µM* | 26.9µM*
COc1ccc(C2CCCN2C(=O)Nc2ccc(C)c(C)c2)cc1OC (stereo unspecified) | ? | 3.7% | 2.6% | -5.7% | 2.7% | ?
CC#CC#Cc1cccc(=O)o1 | ? | 1.7% | -19.7% | / | -55.5% | 4.3%
Cc1ccc(C)c(OCCSc2nnc(C)c(=O)[nH]2)c1 | ? | -3.5% | 5.2% | -1.7% | -2.1% | ?
Cc1ccc(SCc2ccc(C(=O)N3CCCC3)cc2)cc1 | ? | 13.4% | 24.7% | ? | ? | 16.9µM*
CC(C)C(=O)NCCc1c[nH]c2ccccc12 | 15.8% | 1.1% | 6.3% | 1.5% | 0.3% | -6.1%
O=c1[nH]c2ccccc2nc1Cc1ccc(Cl)cc1 | 11.5% | 3.5% | -2.8% | / | -0.8% | 1.1%
Cc1csc(-c2coc3cc(O)cc(C)c3c2=O)n1 | ? | 20.6µM* | ? | ? | ? | 9.53µM*
O=C(Nc1cccc(Br)c1)c1cc(S(=O)(=O)N2CCOCC2)cs1 | 16.4µM* | -11.3% | 0.1% | / | 6.4% | -6.7%
CCOc1cc(/C=N/NC(=O)c2ccccc2-n2cccc2)ccc1O | ? | -0.4% | -2.6% | / | -11.5% | 0.9%
CCOC(=O)c1cnc2c(C)cccc2c1NCCc1ccc(OC)c(OC)c1 | 23.1µM* | -25.5% | -1.5% | -65.4% | -11.9% | -3.9%
Cc1ccc(S(=O)(=O)c2cn(Cc3ccccc3)c3cc(N4CCOCC4)c(F)cc3c2=O)cc1 | / | / | / | / | / | -1.7%
CC(C)c1nc(N2CCN(C(=O)c3ccccc3)CC2)c(C#N)c2c1COC(C)(C)C2 | ? | -21.3% | -5.7% | 20.3% | -7.8% | -1.1%
